# A selection: hits, their analogues and other compounds. The true share with any hit is near 1.2%.
# NOD2-RIPK2 inh – NOD2-RIPK2 binding disruptors in cells, primary screen, fluorescence, CHO cells, BLA complementation; Receptor-interacting serine/threonine-protein kinase 2 (Homo sapiens), O43353; CCF4 ratio; inhibition, % at 4.98 µM; 360,000 compounds, 0.38% hits; in the data active = inhibition above about 21%;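 also: 0% = vehicle only and 100% = reference blocker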
# Target sequence (O43353 whole entry, looked up): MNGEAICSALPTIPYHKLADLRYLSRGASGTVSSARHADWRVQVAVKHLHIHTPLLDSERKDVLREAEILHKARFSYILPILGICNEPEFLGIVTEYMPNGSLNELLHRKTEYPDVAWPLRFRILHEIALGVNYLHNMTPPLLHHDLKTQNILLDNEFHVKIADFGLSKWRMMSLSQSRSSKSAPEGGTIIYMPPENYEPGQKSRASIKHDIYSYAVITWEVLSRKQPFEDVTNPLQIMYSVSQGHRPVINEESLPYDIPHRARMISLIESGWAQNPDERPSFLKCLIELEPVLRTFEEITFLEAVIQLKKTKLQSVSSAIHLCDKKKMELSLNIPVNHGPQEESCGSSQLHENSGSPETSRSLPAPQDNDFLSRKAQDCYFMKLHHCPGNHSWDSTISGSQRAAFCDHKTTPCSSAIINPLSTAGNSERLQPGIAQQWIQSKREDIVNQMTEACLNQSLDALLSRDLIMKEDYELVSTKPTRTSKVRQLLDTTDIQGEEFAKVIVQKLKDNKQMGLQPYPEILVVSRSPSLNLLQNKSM
# TLR4 MyD88 comp – inhibitors of TLR4-MyD88 association in cells, primary screen, cell-based, HeLa CL3-4, BLA complementation, FRET ratio. 200,000 compounds, 0.18% hits. HeLa CL3-4 TLR4/MyD88 BLA complementation. Toll-like receptor 4 (Homo sapiens) + Myeloid differentiation primary response protein …. AID 861, 2007. inhibition, % at 8.4 µM; in the data active = inhibition above about 25%;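 also: 0% = vehicle and 100% = reference inhibitor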
# Neddylation inh – inhibitors of cullin neddylation, primary screen, biochemical, TR-FRET, uHTS, NAE and Ubc12. inhibition, % at 25 µM. NEDD8-conjugating enzyme Ubc12 (Homo sapiens) + NEDD8-activating enzyme E1 regulatory …. 360,000 compounds, 0.58% hits; in the data active = inhibition above about 36%
# TLR9-MyD88 inh – inhibitors of TLR9-MyD88 association in cells, primary screen, cell-based, CHO, BLA complementation, fluorescence. AID 504734, 2011. Toll-like receptor 9 (Homo sapiens) + Myeloid differentiation primary response protein …. 340,000 compounds, 0.21% hits. CCF4 FRET ratio. inhibition, % at 4.98 µM;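 active = inhibition above the mean over all tested compounds plus 3 SD, cut at about 21% in these data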;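 also: 0% = DMSO only wells and 100% = clavulanate BLA inhibitor control wells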
# GC-B act – human GC-B receptor activators, primary screen, HEK293 GC-B cells, cGMP TR-FRET, EC30 CNP | 0% at EC30 CNP, 100% saturating CNP | Atrial natriuretic peptide receptor 2 (Homo sapiens), P20594 | 370,000 compounds, 0.11% hits | AID 1920062, 2024 | activation, % at 10 µM;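 active = activation at 10 µM reaching about 35% in either raw or pattern-adjusted values, limit read from the data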
# NPR1 activator – GC-A stimulated cGMP production enhancers – HEK293 GC-A cells, cGMP TR-FRET, EC30 ANP, primary screen. 0% at EC30 ANP, 100% saturating ANP. activation, % at 10 µM. 370,000 compounds, 0.14% hits; in the data active = activation above about 40%
# Neddyl inh conf – blockade of NEDD8 conjugation to cullin – biochemical, TR-FRET, single concentration, confirmation. shares compounds with Neddylation inh. TR-FRET cullin neddylation biochemical assay. calls only at 25 µM. 1,800 compounds, 13% hits. AID 652217, 2013; in the data active = inhibition above about 40%;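 also: neddylation substrate is the cullin 1 ring ligase complex with SKP2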
# The depositor's hits bear a star; i = inactive; nt = not tested or not shown; + = active, no number.
SMILES,NOD2-RIPK2 inh,TLR4 MyD88 comp,Neddylation inh,TLR9-MyD88 inh,GC-B act,NPR1 activator,Neddyl inh conf
COc1cccc(-c2ccc(C#N)c(=O)[nH]2)c1,6,10,59*,-8,-2,1,nt
COC(=O)CSc1ccc2c(N)c(C(=O)OC)sc2c1,-2,6,51*,0,1,8,+
CC(C)CCN(C)C1CCN(C(=O)Nc2ccc3c(c2)OCO3)CC1,nt,nt,nt,nt,-2,1,nt
Cc1ccc2nc(N3CCN(C)CC3)c(C#N)cc2c1,-2,7,40*,1,-1,3,i
Cc1cccc(C)c1NC(=O)C(CCc1ccccc1)N1CCC(c2ccccc2)CC1 (configuration not stated),-9,nt,-1,nt,4,2,nt
Cc1cc(C)c2nc(N3CCN(C)CC3)c(C#N)cc2c1,-5,7,42*,5,-4,-1,i
Cc1cc(-n2ccnc2)n2c(nc3ccccc32)c1C#N,-13,-4,43*,2,-6,3,i
C#CCCCN([C@H](C(=O)OC)C(C)C)S(=O)(=O)c1ccc(F)cc1Br,nt,nt,nt,nt,-6,-2,nt
O=C(N/N=C/c1sc(N2CCOCC2)nc1-c1ccccc1)c1ccccc1O,6,-2,49*,0,-8,2,i
COc1ccc(CC(=O)N/N=C\c2cc(Br)c(O)c(Br)c2)cc1,-3,nt,45*,-18,0,-5,+
Cc1ccc(-c2nn(CC(=O)O)c(=O)c3ccccc23)cc1,-9,3,-3,-3,3,7,nt
CC1C(O)=C(c2nc3ccccc3[nH]2)C(=N)N1c1ccccc1 (configuration not stated),-3,-20,46*,-4,-2,6,i
N#CC(C#N)=Cc1cn(-c2ncc(C(F)(F)F)cc2Cl)c2ccccc12,4,-9,46*,6,-18,-20,i
CCCCCNc1nc(N2CCCC2)c2c(c1C#N)CCN(C)C2,-6,4,44*,-5,9,24,i
COc1ccc(C(C)=NNC(=O)c2cccc(S(=O)(=O)N3CCCC3)c2)cc1,0,nt,-6,-2,4,3,nt
COc1ccc(C(CC(=O)N2CCN(c3ccccc3)CC2)c2c(OC)cc(OC)c3ccc(=O)oc23)cc1 (configuration not stated),-1,nt,33*,-7,-11,-9,i
COc1ccc2oc3cc(C)[n+]([O-])c(-c4ccc(Cl)cc4)c3c2c1,-8,-4,42*,-5,-15,-17,i
CCN(C)c1ccc(/C=N\n2nnnc2N)cc1,-1,6,nt,-6,nt,nt,nt
COc1cccc(/C=C/C(=O)OCC(=O)Nc2ccc(Cl)c(S(=O)(=O)N(C)C)c2)c1OC,-5,10,44*,3,6,0,i
COC(=O)c1cc2c(c3c4cc(F)ccc4n(S(=O)(=O)c4ccc(C)cc4)c13)C(=O)N(Cc1ccc(N(C)C)cc1)C2,nt,nt,nt,nt,5,-5,nt
Nc1nccc(/C=C/c2c(Cl)cccc2Cl)n1,3,nt,30,1,-4,-1,nt
CC(C)C(C#CC1CC1)NCc1ccc2c(c1)OCO2 (configuration not stated),nt,nt,nt,nt,-6,-7,nt
CN(C)c1nc2sc3c(c2c(=O)n1C)CC(C)(C)OC3,-11,6,-2,-9,-16,1,nt
COc1ccccc1NC(=S)N/N=C1\CC(C)(C)Oc2ccc(O)cc21,-7,-4,40*,-4,1,42*,i
CCCCNC(=O)C[C@H]1C[C@@]2(C(=O)OC)C(=C[C@H](COCc3ccccc3)O[C@@H]2C)N(Cc2ccco2)C1=O,nt,nt,nt,nt,2,4,nt
SMILES,NOD2-RIPK2 inh,TLR4 MyD88 comp,Neddylation inh,TLR9-MyD88 inh,GC-B act,NPR1 activator,Neddyl inh conf
S=c1[nH]c(-c2ccccc2)cn1/N=C/c1ccc(Br)cc1,3,9,42*,-4,-5,10,i
COc1ccc(NC(=O)c2cc(-c3cc(Cl)ccc3OC)n[nH]2)c(C)c1,-3,nt,-5,nt,88*,75*,nt
COc1ccc(-c2sc(Nc3ccccc3)n[n+]2-c2ccc(F)cc2)cc1Br,-18,nt,-24,-3,-22,-19,nt
COc1cc(OC)cc(-c2cc3ccccc3c(=O)o2)c1,-1,nt,-154,-7,-8,-6,nt
CCC(C)NC(=O)C1CCN(S(=O)(=O)c2ccc3[nH]c(=O)oc3c2)CC1 (configuration not stated),nt,nt,nt,nt,-2,3,nt
CC1(C(=O)NS(=O)(=O)C2CC2)CCCN(C(=O)c2ccco2)C1 (configuration not stated),-22,nt,1,nt,-7,-1,nt
O=C(COC(=O)c1cccc(S(=O)(=O)NCc2ccccc2)c1)NC1CC1,-2,nt,9,8,2,1,nt
CC1(C)CC(=O)C2=C(C1)OC(N)=C(C#N)C2c1cc2c(cc1[N+](=O)[O-])OCO2 (configuration not stated),2,-1,39*,7,-8,-15,i
O=C1OC(c2ccccc2)=N/C1=C\C=C\c1ccco1,0,0,45*,11,3,15,i
Cc1cc(=O)oc2cc(NC(=O)c3ccc(OC(F)F)cc3)ccc12,-3,nt,nt,8,0,-3,nt
CCOc1ccc2[nH]c(=O)c(CN(CCO)C(=O)CC)cc2c1,2,4,40*,6,3,-4,+
CC(C)N1CCc2c(sc(NC(=O)c3ccc4ccccc4c3)c2C(N)=O)C1,0,nt,54*,1,-6,6,nt
C=CCN1C(=O)[C@@H](CC(=O)NCc2cccs2)[C@]2(C(=O)OCC)CCCCC/C=C/12,nt,nt,nt,nt,9,0,nt
O=C(CN1c2cccc3cccc(c23)S1(=O)=O)Nc1ccc(F)c(F)c1F,4,nt,42*,-12,1,-5,i

# Screens deposited in PubChem BioAssay by several laboratories.
